# From PubChem BioAssay (NCI)
# Compounds without any hit were thinned out: in the full panel of roughly 79,000, 15% have a hit. Values without a mark were called inactive. Activity calls are given as the source filed them. Cut-off read from the data, not from the text of the source: active = growth inhibition above about 70%; inactive = the rest.
# Experiment: NCI Yeast Anticancer Drug Screen. Data for the mlh1 rad18 strain (AID 175)
# Conditions: S. cerevisiae mlh1 rad18 strain growth inhibition; at 50.0 µM (retest, dose inferred, filed as 5.0); active compounds read high
# In short: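 Genetically defined yeast (DNA repair-deficient) exposed to compounds; growth inhibition determined relative to vehicle.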
row,SMILES,growth inhibition
1,c1ccc2nc3ccccc3nc2c1,65%
2,O=C(NCCCl)Nc1c2ccccc2nc2ccccc12,41%
3,CC1=C2CCC3C(CCC4(C)C(C(C)CCCC(C)C)CCC34)C2(C)CCC1=O (centres undefined),9%
4,Cc1cccc(Cl)c1NC(=O)/C=C/c1ccccc1,48%
5,O=C1/C(=C/c2ccc(Cl)cc2)CSC/C1=C\c1ccc(Cl)cc1,42%
6,CCOC(=O)c1c(N)sc2c1CCCCC2,-88%
7,CC(C)NC(=O)O/N=C1\CCC2[C@@H]3CC=C4C[C@@H](OC(=O)NC(C)C)CC[C@]4(C)C3CC[C@]12C (some centres undefined),71% (active)
8,COc1ccc2c(c1)c(=O)c1c(NCCN(C)C)ccc3nnn2c31,-12%
9,CCCC(=O)N(C(=O)CCC)C1=C(Cl)C(=O)c2ccccc2C1=O,64%
10,CN(C)C1C=CCC(c2ccccc2)C1[N+](=O)[O-] (centres undefined),94% (active)
11,CC(=O)NC1C(=O)CC(c2ccccc2)N(C)C1c1ccccc1 (centres undefined),-7%
12,CCCCC#CCCOC(=O)C#CCCCC,3%
13,CC1C[C@]2(C)C(=S)Nc3ccccc3[C@@H]2Nc2ccccc21 (some centres undefined),58%
14,O=[N+]([O-])/C=C/c1c[nH]c2c1ccc1ccccc12,94% (active)
15,CCC[CH2][Sn]([S][Sn]([CH2]CCC)([c]1ccccc1)[c]1ccccc1)([c]1ccccc1)[c]1ccccc1,91% (active)
16,CCN(CC)CCCCNc1ccc(Cl)cc1,8%
17,C[n+]1c(/C=C\c2ccccc2)sc2ccccc21,81% (active)
18,Cc1nnc2nc3c(nn12)c1ccccc1n3C,-77%
19,CS(=O)c1cc(=O)c2ccccc2s1 (centres undefined),88% (active)
20,COC(=O)C1=C(C)NC(C)=C(C(=O)OC)C1c1ccc(NCc2ccccc2)c([N+](=O)[O-])c1,71% (active)

row,SMILES,growth inhibition
1,C/C(=N/NC(=S)Nc1ccccc1Cl)c1ccccn1,20%
2,Nc1ccccc1Sc1ccc(C(F)(F)F)cc1[N+](=O)[O-],19%
3,COc1ccc2nc(-c3ccc(Cl)cc3)[nH]c2c1,78% (active)
4,Cc1c(C)c(C)c(C(=O)c2ccccc2C(=O)NCCSC(C)(C)C)c(C)c1C,55%
5,COC(=O)C(=O)C(C(=O)Nc1cccc(C)c1C)C1Sc2ccccc2NC1=O (centres undefined),92% (active)
6,Cc1nc2c(O)c3c(c(O)c2nc1C)C1C=CC3CC1,82% (active)
7,C[C@]12CCC(=O)C=C1CC[C@@H]1[C@@H]2[C@@H](O)C[C@@]2(C)[C@H]1CC[C@]2(O)C(=O)COC(=O)CCC1CCCC1,92% (active)
8,CC(=O)OCCc1ccc(CCc2ccccc2)cc1,-4%
9,COc1cc2c(cc1OC)C(=O)C(C)(c1ccccc1)NC2 (centres undefined),-3%
10,CCCCCCC(/C=C/c1c(Cl)cccc1Cl)=N\O,56%
11,O=C1OC(c2ccc(O)cc2)=C(c2ccccc2)C1c1ccccc1 (centres undefined),67%
12,c1cc[c]([Ge]([O]c2cccc3cccnc23)([c]2ccccc2)[c]2ccccc2)cc1,10%
13,CCCCCCCCCCCCCCCCCCOP(=O)([O-])OCC[N+](C)(C)C,99% (active)
14,Cc1noc(NS(=O)(=O)c2ccc(NCc3c4ccccc4nc4cc(Cl)ccc34)cc2)c1C,-5%
15,CCC(=NCCCCCCN=C(CC)c1cc(C)cc([N+](=O)[O-])c1O)c1cc(C)cc([N+](=O)[O-])c1O.[Fe],63%
16,O=C(O)c1ccc([N+](=O)[O-])cc1.[Ag],99% (active)
17,O=C1C(=O)c2ccccc2C(O)=C1C(c1ccccc1)c1ccccc1,90% (active)
18,CC(=O)SC1C(=O)N(C)C(SC(C)=O)C(=O)N1C (centres undefined),70% (active)
19,COc1ccc2c(c1)CN([C@@H](C)[C@H]1CC[C@H]3[C@@H]4CC[C@H]5C[C@@H](O)CC[C@]5(C)[C@H]4CC[C@]13C)CO2,99% (active)
